Screening results (PubChem BioAssay)
HP1b chromo inh = HP1-beta chromodomain-methylated histone interaction inhibition; Potency, µM (titrated, usually from 114 µM), inactives show at the highest dose activity change, negative = inhibition, actives largely listed as inhibitors; AlphaScreen HP1-beta / biotin-H3K9me3 peptide binding; 390,000 compounds, 0.56% hits; AID 540317; P83916; also: potency is read from the fitted curve at half-maximal effect; nearly all actives have a fitted effect of over 70% in size
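HP1-beta protein (50 nM final) preincubated 30 min at room temperature with biotinylated H3(1-18)K9me3 peptide (50 nM) in PBS pH 7.4, 0.01% Tween-20, then compound added for 30 min. AlphaScreen streptavidin donor/nickel chelate acceptor beads (10 ug/mL final), 30 min dark, luminescence read.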
CtBP-E1A blk = blocks the CtBP interaction with E1A; activity change, % (concentration not given with the values); 340,000 compounds, 0.49% hits; AlphaScreen GST-E1A/His-CtBP binding, 1536-well; active compounds read low; in the data active = activity change below about -65%; inconclusive = mostly about -30% to -63%; also: % is scaled to controls: 0 for no effect and ±100 for the full control effect
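Protein mix (5X: 125 nM each GST-E1A, His-CtBP) was incubated with pinned compound 2 h at 37 deg C in dark, in 50 mM Tris pH 8.0 buffer with 300 mM NaCl. Glutathione donor and nickel acceptor beads followed; AlphaScreen signal read after 1 h.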
G9a inh = G9a (human) methyltransferase inhibition; Potency, µM (top dose mostly 102 µM), for the others: at the top dose activity, negative = inhibition, hits mostly inhibitors; Q96KQ7; G9a H3K9 monomethylation, AlphaScreen, 2 h; 350,000 compounds, 8.8% hits; AID 504332; also: potency is read from the fitted curve at half-maximal effect; % is scaled to controls: 0 for no effect and ±100 for the full control effect; nearly all actives have a fitted effect of over 75% in size
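Methyltransferase reactions run at room temperature for 2 h (20 nM enzyme, 500 nM biotin-H3K9 peptide, 20 uM SAM) after a 15 min compound preincubation; product detected by AlphaScreen beads and anti-H3K9me1 antibody.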
BAZ2B inh = BAZ2B (human) inhibition; Q9UIF8; AlphaScreen BAZ2B-H3K14Ac peptide displacement; Potency, µM (top dose mostly 114 µM), without a hit: at the top dose activity change, negative = inhibition, actives largely listed as inhibitors; 360,000 compounds, 4.4% hits; also: potency is read from the fitted curve at half-maximal effect; % is scaled to controls: 0 for no effect and ±100 for the full control effect; nearly all actives have a fitted effect of over 60% in size
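Inhibition is scored as reduced AlphaScreen emission. The BAZ2B/b-H3(5-23)K14Ac complex (50 nM each) in PBS pH 7.4, 0.01% Tween-20 meets compound (up to 110 uM) for 30 min at RT before bead addition.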
Six1-Eya2 blk = blocks human Six1 binding to Eya2; AlphaScreen GST-Six1/His-Eya2 binding, biochemical; active compounds read low; activity change, % (no concentration beside the values); 360,000 compounds, 0.56% hits; in the data active = activity change below about -65%; inconclusive = mostly about -30% to -63%; also: % is scaled to controls: 0 for no effect and ±100 for the full control effect
Target sequence (O00167 whole entry, looked up): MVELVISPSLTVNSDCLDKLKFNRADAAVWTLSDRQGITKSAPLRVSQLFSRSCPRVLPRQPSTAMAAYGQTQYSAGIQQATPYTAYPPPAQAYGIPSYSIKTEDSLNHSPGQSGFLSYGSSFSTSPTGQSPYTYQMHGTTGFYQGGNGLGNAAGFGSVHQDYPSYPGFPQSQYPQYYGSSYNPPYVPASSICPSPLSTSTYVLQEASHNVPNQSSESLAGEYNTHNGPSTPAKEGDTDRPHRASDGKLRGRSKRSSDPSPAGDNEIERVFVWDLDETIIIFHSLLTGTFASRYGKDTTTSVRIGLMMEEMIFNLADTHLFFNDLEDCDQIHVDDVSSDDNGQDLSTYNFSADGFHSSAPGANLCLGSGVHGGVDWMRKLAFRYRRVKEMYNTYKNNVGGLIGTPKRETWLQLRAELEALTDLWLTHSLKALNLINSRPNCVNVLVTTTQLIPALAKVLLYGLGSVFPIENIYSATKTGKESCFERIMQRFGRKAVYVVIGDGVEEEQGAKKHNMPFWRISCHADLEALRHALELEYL
Target sequence (Q15475 whole entry, looked up): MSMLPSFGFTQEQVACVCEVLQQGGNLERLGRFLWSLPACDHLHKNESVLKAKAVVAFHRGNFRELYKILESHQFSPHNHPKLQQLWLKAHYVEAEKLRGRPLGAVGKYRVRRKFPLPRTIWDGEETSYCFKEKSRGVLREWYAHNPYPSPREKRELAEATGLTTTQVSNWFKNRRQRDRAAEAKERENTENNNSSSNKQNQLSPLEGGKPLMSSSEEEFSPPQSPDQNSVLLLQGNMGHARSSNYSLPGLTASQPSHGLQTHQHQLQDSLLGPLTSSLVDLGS
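Six1/Eya2 binding was read as AlphaScreen signal after compounds were pinned into GST-Six1 plus His-tagged Eya2 (5X stock 250/500 nM) in pH 8.0 Tris/NaCl/TCEP buffer, beads added, then incubated 1 h, 37 C, dark.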
JMJD2A Tudor = JMJD2A Tudor domain (human) inhibition; Potency, µM (doses to about 114 µM), for inactives: at the highest dose activity change, negative = inhibition, hits mostly inhibitors; AlphaScreen JMJD2A-Tudor / H3K4me3 peptide binding; O75164; 390,000 compounds, 4.4% hits; also: potency is read from the fitted curve at half-maximal effect; % is scaled to controls: 0 for no effect and ±100 for the full control effect; nearly all actives have a fitted effect of over 50% in size
Numbers without * were called inactive; ? = inconclusive; nt = no result shown; [ ] = another dose, or the depositor's remark. Hits are enriched below; roughly 10% of the tested compounds scored in any of these assays. Unless noted, calls follow the shape of the dose curve; as a rule, active = well fitted inhibition curve with a large enough effect; inconclusive = small, poorly fitted or top-dose-only effect; inactive = no such curve, though single readings can be large or run the other way.

SMILES | HP1b chromo inh | CtBP-E1A blk | G9a inh | BAZ2B inh | Six1-Eya2 blk | JMJD2A Tudor
CCCCn1c(N)c(N(CCOC)C(=O)CSCc2ccc(C)cc2)c(=O)[nH]c1=O | 46.0% | 18.0 | 44.7µM* | 6.5% | -4.4 | -11.0%
CCCN1C(=O)/C(=C\c2nc3ccccc3c(=O)[nH]2)c2ccccc21 | -13.4% | -3.6 | 31.6µM* | ? | 5.5 | -15.8%
COc1ccc(-c2cccc(NC(=O)c3ccco3)c2)nn1 | 8.4% | -17.5 | 50.1µM* | -17.5% | -26.9 | -21.4%
CCOC(=O)c1c(C)[nH]c(C(=O)Cn2c(=O)c3c(ncn3CC)n(Cc3ccccc3)c2=O)c1C | 4.6% | -10.8 | 8.91µM* | -5.7% | -21.7 | -21.9%
O=C(CSc1nc2ncccc2o1)Nc1cccc(C(F)(F)F)c1 | 16.6% | nt | -4.8%[59 µM] | -2.9% | nt | -4.3%
CCSc1ccccc1C(=O)NCc1cccnc1 | 20.6% | -2.5 | 8.91µM* | -12.1% | 1.6 | -15.8%
CC1=Nc2ccccc2/C1=C/c1c(C)[nH]c2ccccc12 | ? | -22.2 | nt | nt | -21.2 | 56.2µM*
C#CCNC(=O)C1=C[C@@H](c2ccc(C(F)(F)F)cc2)[C@H](CCCO)[C@@H](OCC)O1 | 64.7% | 8.1 | 27.2%[59 µM] | 0.9% | -0.7 | -12.1%
Cn1c(N)c(C(=O)COC(=O)Cc2ccc(Cl)c(Cl)c2)c(=O)n(C)c1=O | 25.9% | nt | nt | nt | -4.9 | 89.1µM*
CCOC(=O)c1cc(C(=O)OCC)c(=O)[nH]c1C | 14.4% | 4.8 | 24.3% | 26.2% | 3.5 | -10.4%
Cn1nnc2c[n+](CC(=O)c3ccc4ccccc4c3)cc(Br)c21 | 19.6% | 4.4 | 56.2µM* | ? | 4.5 | -27.6%
CC(O)CSc1nc2c(c(=O)[nH]c(=O)n2C)n1CC(O)COc1ccccc1 (stereo unspecified) | -9.0% | 6.9 | 11.2µM* | -20.1% | 4.6 | -4.5%
O=[N+]([O-])c1ccc2nonc2c1Nc1cccc(F)c1 | -21.2% | -8.6 | -18.9% | ? | ? | ?
COc1ccc(C(=O)Nc2ccc(N3CCCC3)cc2)cc1Br | 11.6% | -6.8 | 39.8µM* | 0.2% | -28.3 | ?
COc1cc(OC)c(Nc2nc3ccc(C(=O)c4ccccc4)cc3n3c(C)nnc23)cc1Cl | 42.6% | nt | -6.9%[59 µM] | -0.6% | nt | -3.8%
Cc1cc(S(=O)(=O)Nc2ccc3oc4c(c3c2)CCCC4)ccc1Cl | 42.9% | nt | ? | -31.6% | nt | -12.8%
CC(C)CC(=O)N1CCN(Cc2ccccc2[N+](=O)[O-])CC1 | 31.6µM* | 18.5 | 14.1µM* | 25.1µM* | 5.2 | 1.26µM*
O=C(NCc1ccco1)c1ccccc1Br | -22.9% | 3.2 | 9.4%[12.7 µM] | 12.5% | -3.5 | 50.1µM*
COc1cccc2c1C(=O)c1c(O)c3c(c(O)c1C2=O)C[C@@](O)(C(=O)CO)C[C@@H]3OC1C[C@@H](N)[C@H](O)[C@H](C)O1 (stereo partly specified) | nt | nt | 14.1µM* | nt | nt | nt
CCN(CC)c1ccc(C(=O)c2ccccc2C(=O)O)c(O)c1 | 39.5% | 8.5 | -9.7%[59 µM] | 23.6% | -0.3 | -6.8%
CCN(CC)CCn1c(-c2ccccc2)csc1=Nc1ccccc1 | ? | nt | 2.24µM* | 50.1µM* | nt | 17.8µM*
COc1ccc(/C=N\Nc2ccc([N+](=O)[O-])cc2[N+](=O)[O-])c(C(=O)O)c1OC | ? | nt | 25.1µM* | -37.7% | -1.3 | 50.1µM*
COc1cc(OC)cc(C2=Nn3c(nnc3-c3ccccc3OC)SC2)c1 | nt | nt | nt | nt | nt | -33.8%
Cc1c(Cl)cccc1NC(=O)c1cnc2sc(N3CCCC3)nn2c1=O | 34.9% | nt | 5.2%[59 µM] | -2.2% | nt | -8.0%
COC1CCCN(Cc2c(C(=O)N3CCN(C4CCCCC4)CC3)nc3ccccn23)C1 (stereo unspecified) | 26.2% | 0.7 | 79.4µM* | ? | 2.6 | -11.9%
SMILES | HP1b chromo inh | CtBP-E1A blk | G9a inh | BAZ2B inh | Six1-Eya2 blk | JMJD2A Tudor
COc1cc(/C=N/Nc2ccc(F)cc2F)cc(OC)c1O | ? | -6.1 | 1.58µM* | ? | 3.7 | 79.4µM*
COc1ccc(OC)c(CN2CCN(Cc3ccc(OC)c(OC)c3OC)CC2)c1 | nt | -2.1 | nt | nt | -3.0 | nt
O=c1[nH]nc(-c2ccc(F)cc2)cc1Cc1ccccc1 | 34.7% | nt | 6.8% | -3.3% | -2.0 | -4.3%
CC1(C)CC(=O)C(C=NCCN2CCN(C3CC(=O)N(c4cccc(Br)c4)C3=O)CC2)=C(O)C1 (stereo unspecified) | 31.6% | 8.6 | 70.8µM* | -15.0% | 8.3 | -18.8%
O=C(CN(Cc1ccccc1)S(=O)(=O)c1ccc2c(c1)OCCO2)N/N=C/c1cccc(Br)c1 | 6.7% | -6.9 | 8.7%[59 µM] | 1.8% | -19.2 | -25.0%
Fc1ccc(-n2c(-c3cc(C4CC4)[nH]n3)n[nH]c2=S)cc1Cl | 10.5% | 4.6 | 1.58µM* | ? | -6.8 | 79.4µM*
CCOc1ccc(N2CC(c3nc(-c4cc(OC)c(OC)c(OC)c4)no3)CC2=O)cc1 (stereo unspecified) | 18.1% | nt | 1.9%[59 µM] | -20.4% | nt | -18.3%
CCc1ccc(NC(=O)Cn2ccn(-c3ccc(OC)cc3)c(=O)c2=O)cc1 | 65.7% | nt | -28.8%[59 µM] | 9.4% | nt | 4.3%
COc1ccccc1CNC(=O)CC(C)C | ? | 3.6 | -2.9%[59 µM] | 2.4% | 0.5 | 28.2µM*
CCCCn1c(N)c(N(CCOC)C(=O)CSc2nnc(C)n2-c2ccc(OC)cc2)c(=O)[nH]c1=O | 26.0% | -1.2 | -22.0%[0.501 µM] | -4.6% | 0.5 | -9.7%
CN(CC(=O)Nc1ccc(N2CCOCC2)cc1)C(=O)Cc1ccccc1 | 18.7% | -0.3 | -3.9%[12.7 µM] | 5.3% | -0.2 | -2.1%
COc1ccccc1Nc1nnc(SCC(=O)c2c(N)n(C3CC3)c(=O)[nH]c2=O)s1 | 23.1% | -4.8 | nt | nt | -10.6 | -6.3%
CCn1c(SCC(=O)c2ccccc2)nnc1-c1ccoc1C | 24.2% | -1.0 | -26.9% | -4.4% | -1.8 | -27.4%
O=C(CSc1nc2ncc(Br)cc2[nH]1)c1cccc([N+](=O)[O-])c1 | 19.7% | -6.7 | 44.7µM* | -11.9% | -12.9 | -34.2%
CCOC(=O)C(=Nc1ccccc1)NO | 18.6% | 1.3 | 0.7%[59 µM] | 5.3% | 2.6 | 11.9%
CC1(C(=O)CSc2ncn[nH]2)CCC(=O)O1 (stereo unspecified) | nt | nt | 11.2µM* | 89.1µM* | nt | nt
CCOc1cc([N+](=O)[O-])cc(/C=N/NC(=O)c2c(-c3ccccc3)noc2C)c1O | 20.2% | -91.9* | ? | 22.4µM* | -91.0* | 79.4µM*
